High-throughput results from PubChem BioAssay.
Shown are actives, neighbours in structure and some others; about 8% of the full set was active somewhere.
HT1080 IDH1KD tx: kills HT-1080 cells with IDH1 knockdown | HT-1080 IDH1 knockdown viability, ATP luminescence, 48 h | 2% of 360,000 active | Potency, µM (highest dose often 46.1 µM), inactives show top-dose activity, negative = toxicity, actives largely listed as cytotoxic;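 note: 0% = DMSO wells and -100% = cell-free medium wells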
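CellTiter-Glo luminescence after 48 h compound exposure at 37 degrees C of IDH1-knockdown HT-1080 cells in 5% FBS RPMI. %Activity scaled between DMSO wells and cell-free media wells, with curves fitted and assigned curve classes.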
HT1080NT lethal: kills 2HG-producing HT-1080-NT fibrosarcoma cells; HT-1080-NT fibrosarcoma viability, CellTiter-Glo ATP luminescence, 48 h; Potency, µM (series often up to 46.1 µM), for the others: at the top dose activity, negative = less viability, most hits filed as cytotoxic; 1.6% of 360,000 active; AID 686970;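 note: NT is the 2HG producing partner of a matched IDH1 knockdown line; 0% = DMSO-treated cells and -100% = media-only wells without cells; nearly all actives have a fitted effect of over 55% in size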
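Viability by CellTiter-Glo luminescence after 48 h compound exposure at 37C of HT-1080-NT cells (750/well, RPMI, 5% FBS). % activity scaled between DMSO wells and medium-only wells, then curve-fitted and categorized by curve class.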
MCF10A rereplic: induces DNA re-replication in MCF 10a normal breast cells | MCF 10A DNA re-replication, Hoechst nuclear intensity, 48 h | Potency, µM (highest dose often 46.1 µM), for inactives: at the highest dose activity, positive = re-replication, most hits filed as activators | 2.9% of 350,000 active | AID 624296; note: % of control where 0% means no effect; nearly all actives have a fitted effect of over 50% in size
SW480 rereplic: inducers of DNA re-replication in SW480 colon cancer cells; SW480 DNA re-replication, Hoechst DNA content imaging, 48 h; Potency, µM (top dose mostly 46.1 µM), for inactives: at the highest dose re-replication activation, most hits filed as activators; 1.8% of 340,000 active; AID 624297; note: % of control where 0% means no effect; nearly all actives have a fitted effect of over 55% in size
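Image-based DNA-content assay: after two days of treatment, nuclei were labelled with the DNA dye Hoechst and imaged, and hits were compounds raising the count of nuclei showing high fluorescence intensity.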
KB-V1 cytotox: kills drug-selected multidrug resistant KB-V1 cells; 3.4% of 400,000 active; KB-V1 MDR cells viability, CellTiter-Glo, 72 h; AID 1347076; Potency, µM (doses to about 46.1 µM), actives largely listed as cytotoxic; note: % is set by controls: 0 for no effect and ±100 for the full control effect; nearly all actives have a fitted effect of over 60% in size
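Following 72 h at 37 degrees C with compound, KB-V1 cell viability was read by CellTiter-Glo luminescence, medium being phenol-red-free DMEM plus 10% FBS; concentration-response parameters came from normalized, curve-fitted qHTS data.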
KB-3-1 cytotox: kills parental KB-3-1 adenocarcinoma cells. 1.4% of 400,000 active. Potency, µM (titrated, usually from 46.1 µM), actives largely listed as cytotoxic. KB-3-1 viability, CellTiter-Glo ATP luminescence, 72 h; note: % is set by controls: 0 for no effect and ±100 for the full control effect; nearly all actives have a fitted effect of over 60% in size
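Cytotoxicity in the drug-sensitive parental line KB-3-1 was scored as loss of CellTiter-Glo luminescence following 72 h incubation with compound. Values come from curve fitting of normalized concentration-response data.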
* marks the source's active call; other numbers are inactive results; [ ] = remark or other dose. Calls come from the whole dose curve; as a rule, active = well fitted curve in the direction sought with a large enough effect; inconclusive = small, poorly fitted or top-dose-only effect, or another doubt; inactive = no such curve, though single readings can be large; an effect the other way counts as inactive or inconclusive. Potency is the fitted concentration of half-maximal effect.

How did CCC(=O)N1CCc2cc(CNS(=O)(=O)c3ccc(C(C)C)cc3)ccc21 do in these assays?
KB-V1 cytotox: inactive; KB-3-1 cytotox: inactive

How did CC(C)NCC(O)Cn1c2c(c3ccccc31)CCc1c-2cnn1-c1ccccc1 (stereo not drawn) do in these assays?
HT1080 IDH1KD tx: -12%[9.24 µM]; HT1080NT lethal: inconclusive; MCF10A rereplic: 18µM*; SW480 rereplic: 21%; KB-V1 cytotox: 21µM*; KB-3-1 cytotox: 16µM*

How did O=C(c1ccc(F)cc1)N1CCC(C(=O)N2CCN(S(=O)(=O)c3cccc(F)c3)CC2)CC1 do in these assays?
HT1080 IDH1KD tx: -1%; HT1080NT lethal: 2%; MCF10A rereplic: 3%; SW480 rereplic: inconclusive; KB-V1 cytotox: inactive; KB-3-1 cytotox: inactive

What do the screens show for `COc1cccc2c1OC1(CCN(C(C)C)CC1)N1N=C(c3cccnc3)CC21` (stereo not drawn)?
HT1080 IDH1KD tx: 16%; HT1080NT lethal: 10%; MCF10A rereplic: 7%; SW480 rereplic: -2%; KB-V1 cytotox: inactive; KB-3-1 cytotox: inactive

How did CC(C)CCCC(C)NC(C)C (stereo not drawn) do in these assays?
MCF10A rereplic: -8%; SW480 rereplic: 1%

How did CCOC(=O)C(=CNc1ccccc1Cl)C(=O)OCC do in these assays?
HT1080 IDH1KD tx: 1%; HT1080NT lethal: 11%; MCF10A rereplic: 1%; SW480 rereplic: -3%; KB-V1 cytotox: inactive; KB-3-1 cytotox: inactive

What do the screens show for `COc1ccc(-c2cc(C(F)(F)F)n3nc(C(=O)Nc4cccc(Cl)c4Cl)cc3n2)cc1OC`?
KB-V1 cytotox: inactive; KB-3-1 cytotox: inactive

Results for CC(C)(C)OC(=O)C(Cc1ccc(OC(C)(C)C)cc1)NC(=O)CNC(=O)OCc1ccccc1 (stereo not drawn) ?
HT1080 IDH1KD tx: -14%; HT1080NT lethal: 0%; MCF10A rereplic: inconclusive; SW480 rereplic: -30%; KB-V1 cytotox: 2.9µM*; KB-3-1 cytotox: inconclusive

What do the screens show for `Cc1ccc(S(=O)(=O)N[C@@H](CC(C)C)C(=O)NCc2ccco2)cc1`?
HT1080 IDH1KD tx: 9%; HT1080NT lethal: 3%; MCF10A rereplic: 0%; SW480 rereplic: -12%; KB-V1 cytotox: 15µM*; KB-3-1 cytotox: inactive

Results for COc1cccc2c1cc1c(=O)n(CC(=O)O)nc(C)n12 ?
KB-V1 cytotox: inconclusive; KB-3-1 cytotox: inactive

What do the screens show for `COc1cccc(C2CNC3(CCCC(C)C3)c3[nH]c4ccccc4c32)c1OC` (stereo not drawn)?
HT1080 IDH1KD tx: inconclusive; HT1080NT lethal: inconclusive; MCF10A rereplic: 18µM*; SW480 rereplic: 95%; KB-V1 cytotox: inconclusive; KB-3-1 cytotox: inactive

How did COC(CNC(=O)c1ccc(N2CCc3ccccc32)c([N+](=O)[O-])c1)OC do in these assays?
HT1080 IDH1KD tx: 3%; HT1080NT lethal: 6%; MCF10A rereplic: inconclusive; SW480 rereplic: -3%; KB-V1 cytotox: 15µM*; KB-3-1 cytotox: inconclusive

What do the screens show for `O=C(Nc1cccc(Br)c1)c1ccn[nH]1`?
HT1080 IDH1KD tx: -1%; HT1080NT lethal: 9%; MCF10A rereplic: 4%; SW480 rereplic: -10%; KB-V1 cytotox: inconclusive; KB-3-1 cytotox: 11µM*

Results for CCOC(=O)c1cc(S(=O)(=O)N2CCN(c3cc(Cl)ccc3C)CC2)[nH]n1 ?
KB-V1 cytotox: inactive; KB-3-1 cytotox: inactive

How did COc1cc(-c2nc(Cn3nnc(C(=O)Nc4cc(C)cc(C)c4)c3C)c(C)o2)cc(OC)c1OC do in these assays?
KB-V1 cytotox: inactive; KB-3-1 cytotox: inactive

How did COc1cccc(C(=O)NCCS(=O)(=O)NCc2ccc3c(c2)OCO3)c1 do in these assays?
HT1080 IDH1KD tx: -5%; HT1080NT lethal: -12%; MCF10A rereplic: 7%; SW480 rereplic: -6%; KB-V1 cytotox: 18µM*; KB-3-1 cytotox: inactive

Results for C=CCOc1ccc(/C=C2\SC(=Nc3cccnc3)NC2=O)cc1 ?
HT1080 IDH1KD tx: -8%; HT1080NT lethal: -18%; MCF10A rereplic: -4%; SW480 rereplic: -69%; KB-V1 cytotox: inactive; KB-3-1 cytotox: inactive

Results for Cc1ccccc1CN(C)CC(=O)Nc1ccccc1-c1ccccc1 ?
HT1080 IDH1KD tx: 0%; HT1080NT lethal: 9%; MCF10A rereplic: 15µM*; SW480 rereplic: 12%; KB-V1 cytotox: inconclusive; KB-3-1 cytotox: inactive

Results for COc1cc([N+](=O)[O-])cc(/C=N/NC(=O)c2cc(-c3ccccc3)nc3ccccc23)c1O ?
HT1080 IDH1KD tx: inconclusive; HT1080NT lethal: inconclusive; MCF10A rereplic: 6%; SW480 rereplic: 16%; KB-V1 cytotox: inconclusive; KB-3-1 cytotox: inconclusive

How did Cc1ccc(NC(=O)c2c(C)cc(C)nc2SCC(=O)Nc2ccc(Br)cc2)cc1 do in these assays?
KB-V1 cytotox: inactive; KB-3-1 cytotox: inactive

Results for CCN(CC)c1ccc(S(=O)(=O)Nc2cc(Cl)ccc2Cl)cc1NC(=S)NC(=O)C1CCCC1 ?
HT1080 IDH1KD tx: inconclusive; HT1080NT lethal: inconclusive; MCF10A rereplic: 12µM*; SW480 rereplic: 7%; KB-V1 cytotox: inactive; KB-3-1 cytotox: inactive

Results for CCOC(=O)N1CCN(c2ccc([N+](=O)[O-])cc2F)CC1C (stereo not drawn) ?
HT1080 IDH1KD tx: -6%; HT1080NT lethal: 0%; MCF10A rereplic: 20%; SW480 rereplic: -2%; KB-V1 cytotox: 23µM*; KB-3-1 cytotox: inactive

Results for CCOc1c(Cl)cc(Cl)cc1CNCCSc1nnnn1C ?
KB-V1 cytotox: inactive; KB-3-1 cytotox: inactive

What do the screens show for `CCc1ccc(C(=O)C[n+]2cccc3cc(OC)ccc32)cc1`?
HT1080 IDH1KD tx: -16%; HT1080NT lethal: -17%; MCF10A rereplic: -2%; SW480 rereplic: 0%; KB-V1 cytotox: inactive; KB-3-1 cytotox: 13µM*

Results for COc1cc(/C=C(\C#N)c2nc3ccccc3[nH]2)ccc1Oc1ccc([N+](=O)[O-])cn1 ?
HT1080 IDH1KD tx: inconclusive; HT1080NT lethal: inconclusive; MCF10A rereplic: inconclusive; SW480 rereplic: 21%; KB-V1 cytotox: inactive; KB-3-1 cytotox: inactive

How did CCn1cc(C(=O)NCc2ccco2)c(=O)c2cc(S(=O)(=O)N3CCc4ccccc4C3)ccc21 do in these assays?
HT1080 IDH1KD tx: inconclusive; HT1080NT lethal: inconclusive; MCF10A rereplic: inconclusive; SW480 rereplic: 26%; KB-V1 cytotox: inactive; KB-3-1 cytotox: 23µM*

Results for Cc1ccc(N(CC(=O)Nc2ccc(Cl)cc2)S(=O)(=O)c2cccc3nonc23)cc1 ?
KB-V1 cytotox: inconclusive; KB-3-1 cytotox: inactive
